Fam108B counter – mouse Fam108B serine hydrolase inhibitors, primary screen, counter-screen for RBBP9 inhibitor project, biochemical, fluorescence polarization; recombinant Fam108B, FP-Rh probe fluorescence polarization; inhibition, % at 9.51 µM; hit rate 0.33% among 300,000;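 active means inhibition above the screen mean inhibition plus 3 SD, computed separately per campaign, cut at about 18% in these data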;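 further: inhibitors lower polarization as less probe binds the enzyme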
PAD4 FP inh – human PAD4 inhibitors, primary screen, biochemical, fluorescence polarization, 1536-well format. Protein-arginine deiminase type-4 (Homo sapiens), Q9UM07. recombinant PAD4, RCA probe fluorescence polarization. inhibition, % at 6.36 µM. hit rate 0.41% among 330,000. AID 485272, 2010;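 active means percent inhibition above a cutoff equal to the mean of all tested compounds plus 3 SD, cut at about 15% in these data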
GSTO1 counter – inhibitors of recombinant GSTO1, primary screen, counter-screen for RBBP9 inhibitor project, biochemical, fluorescence polarization; activity-based probe fluorescence polarization; inhibition, % at 5.96 µM; hit rate 1.1% among 300,000; AID 1974, 2009;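 active means inhibition above the campaign mean inhibition plus 3 SD, cut at about 35% in these data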
LYPLA1 inh – LYPLA1 inhibitors, primary screen, counter-screen for PME1 inhibitor project, biochemical, fluorescence polarization, FP-Rh probe ABPP | AID 2174, 2009 | recombinant LYPLA1 | Acyl-protein thioesterase 1 (Homo sapiens), O75608 | hit rate 0.16% among 320,000 | inhibition, % at 5.9 µM;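 active means inhibition above the mean of all tested compounds plus 3 SD, set per campaign, cut at about 14% in these data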;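 further: inhibitors block serine hydrolase probe labeling of LYPLA1 so polarization falls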
Target sequence (O75608 whole entry, looked up): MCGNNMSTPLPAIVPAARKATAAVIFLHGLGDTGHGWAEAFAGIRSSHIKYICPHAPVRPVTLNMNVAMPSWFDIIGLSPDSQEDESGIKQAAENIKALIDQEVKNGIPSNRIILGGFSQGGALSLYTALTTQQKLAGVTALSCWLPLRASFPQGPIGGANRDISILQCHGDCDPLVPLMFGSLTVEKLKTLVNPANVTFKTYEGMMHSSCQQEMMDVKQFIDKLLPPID
LYPLA2 counter – LYPLA2 inhibitors, primary screen, counter-screen for PME1 inhibitor project, biochemical, fluorescence polarization, FP-Rh probe ABPP. Acyl-protein thioesterase 2 (Homo sapiens), O95372. recombinant LYPLA2. inhibition, % at 5.9 µM. hit rate 0.38% among 320,000. AID 2177, 2009;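 active means inhibition above the screen-wide mean plus 3 SD, limit set per campaign, cut at about 26% in these data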
Target sequence (O95372 whole entry, looked up): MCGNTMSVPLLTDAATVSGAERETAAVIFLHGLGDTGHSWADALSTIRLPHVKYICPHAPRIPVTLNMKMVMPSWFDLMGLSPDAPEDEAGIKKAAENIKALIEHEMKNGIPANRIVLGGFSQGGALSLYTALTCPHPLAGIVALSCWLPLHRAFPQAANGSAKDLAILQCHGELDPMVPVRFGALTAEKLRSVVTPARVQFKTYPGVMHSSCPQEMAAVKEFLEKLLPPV
PME-1 primary – PME-1 inhibitors via competitive probe labeling, primary screen, biochemical, fluorescence polarization, FP-Rh probe, HTS; AID 2130, 2009; recombinant PME-1; inhibition, % at 5.9 µM; Protein phosphatase methylesterase 1 (Homo sapiens), Q9Y570; hit rate 0.53% among 320,000;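 active means inhibition above the campaign mean of all compounds plus 3 SD, cut at about 26% in these data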;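 further: competitive labeling of PME-1 active site by serine hydrolase directed probe; inhibitors block probe labeling so polarization falls and inhibition rises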
Fam108b inh conf – mouse Fam108b serine hydrolase inhibitors, confirmation, counter-screen for RBBP9 inhibitor project, biochemical, fluorescence polarization, triplicate. hit rate 44% among 930. recombinant Fam108b, FP-Rh probe fluorescence polarization. inhibition, % at 9.51 µM. shares compounds with Fam108B counter;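 active means inhibition above a limit from the primary screen, the mean over all compounds plus 3 SD, cut at about 19% in these data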;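 further: inhibitors free the probe so polarization falls as inhibition rises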
Fam108b ABPP HTS – inhibition of mouse Fam108b by HTS hits, late-stage follow-up, biochemical, gel-based ABPP, soluble recombinant form. shares compounds with Fam108B counter. fluorophosphonate probe. inhibition, % at 20 µM. hit rate 44% among 260. AID 588649, 2011; in the data active means inhibition above about 40%
GSTO1 confirm – GSTO1 inhibitor hit confirmation, counter-screen for RBBP9 inhibitor project, biochemical, fluorescence polarization, triplicate. inhibition, % at 5.96 µM. hit rate 54% among 2,400. shares compounds with GSTO1 counter. recombinant GSTO1, probe fluorescence polarization;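 active means inhibition above the primary screen's cutoff, its mean inhibition plus 3 SD, cut at about 35% in these data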;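 further: loss of polarization as inhibitors block binding of rhodamine sulfonate ester activity probe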
LYPLA1 conf – LYPLA1 inhibitors, retest, confirmation, counter-screen for PME1 inhibitor project, biochemical, fluorescence polarization, FP-Rh probe ABPP; shares compounds with LYPLA1 inh; recombinant LYPLA1; inhibition, % at 5.9 µM; hit rate 69% among 480; AID 2233, 2010;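 active means mean inhibition across replicates above the hit cutoff set in the primary screen, cut at about 15% in these data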;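 further: loss of FP-Rh probe labeling of LYPLA1 seen as lower polarization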
LYPLA2 conf – LYPLA2 inhibitors, retest, confirmation, counter-screen for PME1 inhibitor project, biochemical, fluorescence polarization, FP-Rh probe ABPP; shares compounds with LYPLA2 counter; recombinant LYPLA2; inhibition, % at 5.9 µM; hit rate 72% among 1,100;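 active means mean inhibition across replicates above the hit cutoff set in the primary screen, cut at about 26% in these data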;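 further: blocked labeling of the enzyme by serine hydrolase FP-Rh probe lowers polarization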
PAD4 confirm – human PAD4 inhibitors, confirmation, biochemical, fluorescence polarization. shares compounds with PAD4 FP inh. recombinant PAD4, RCA probe fluorescence polarization. inhibition, % at 6.36 µM. hit rate 28% among 1,200. AID 488796, 2010;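 active means mean inhibition across replicates above the hit cutoff set by the earlier primary screen, cut at about 15% in these data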;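 further: inhibitors block active-site labeling by the probe so polarization falls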
Each line names hits and unclear results; the compound was inactive in the other large screens (follow-up assays come after a bar, where shown). Only some compounds are listed: those with a hit (about 1.8% of all), similar ones and a draw of the others.

CCn1c(CSc2nccn2C)nc2cc(C(=O)O)ccc21	Fam108B counter 20.3, PAD4 FP inh 34.5, LYPLA1 inh 25.6 | Fam108b inh conf 59.4 | Fam108b ABPP HTS inactive | LYPLA1 conf 24.2 | PAD4 confirm 43.4
O=C(N/N=C/c1c[nH]c2ccc(Br)cc12)c1ccn(Cc2ccc(Cl)cc2)n1	none
Cc1ccc(S(=O)(=O)NCC(=O)OCC(=O)N2C(C)CCCC2C)cc1 (centres undefined)	none (no result: Fam108B counter, GSTO1 counter, LYPLA1 inh, LYPLA2 counter, PME-1 primary)
Cc1cc2nc3ccc(N(C)C)cc3nc2cc1N	Fam108B counter 32, PAD4 FP inh 29, GSTO1 counter 47, LYPLA1 inh 32, LYPLA2 counter 33, PME-1 primary 40 | Fam108b inh conf 19 | GSTO1 confirm 42 | LYPLA1 conf 19 | LYPLA2 conf inactive | PAD4 confirm 31
CC(=O)Nc1ccc(N2C(=O)c3cccc4c(O)ccc(c34)C2=O)cc1	Fam108B counter 25.6, PAD4 FP inh 38.8, LYPLA1 inh 17.2 | Fam108b inh conf inactive | LYPLA1 conf 15.9 | PAD4 confirm 36.5
N#CCN(CC#N)C(=O)C1c2ccccc2Oc2ccccc21	Fam108B counter 91.3, PAD4 FP inh 55.6, LYPLA1 inh 87.0, LYPLA2 counter 105.4, PME-1 primary 77.4 | Fam108b inh conf inactive | LYPLA1 conf inactive | LYPLA2 conf inactive | PAD4 confirm inactive
O=C(O)CSCC(=O)Nc1ccc(Cl)cc1C(F)(F)F	none
CCOc1ccc(-c2c(C(=O)N/N=C(\C)c3cccnc3)nnn2-c2nonc2N)cc1	none
CC1CCCCN1S(=O)(=O)c1ccc(S(=O)(=O)N2CCCC2)cc1 (centres undefined)	none
C=CCn1c(NC(=O)c2ccccc2Cl)c(C#N)c2nc3ccccc3nc21	Fam108B counter 49, PAD4 FP inh 59, GSTO1 counter 79, LYPLA1 inh 39, LYPLA2 counter 50 | Fam108b inh conf inactive | GSTO1 confirm 62 | LYPLA1 conf inactive | LYPLA2 conf 86 | PAD4 confirm inactive
COCCN(C(=O)CSc1nc(N)cc(=O)[nH]1)c1c(N)n(Cc2ccccc2)c(=O)[nH]c1=O	none
Cc1cccc(C)c1NC(=O)c1cccc2c1-c1ccccc1C2=O	none

Screening data deposited in PubChem by The Scripps Research Institute Molecular Screening Center.
